# Screening data: PubChem, National Center for Advancing Translational Sciences (NCATS)
# Most compounds without a hit are left out; they make up all but 0.54% or so of the library.
# EPAC1 agonist = agonists of human EPAC1; Potency, µM (titrated, usually from 154 µM), for the others: at the top dose activation, usual class: activators; EPAC1 agonist qHTS, biochemical assay; response scale: 100% = response to 6.5 mM cAMP; actives 0.073% (n = 360,000); O95398; note: nearly all actives have a fitted effect of over 60% in size
#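 EPAC1 100 nM, Rap1B–BODIPY-GDP 250 nM, unlabeled GDP 50 uM; compound titration; 5 min RT; kinetic read ex480/em540 at 5-min intervals ×30 min; data normalized to 6.5 mM cAMP agonist control.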
# EPAC2 antag = blocks human EPAC2 exchange factor | Q8WZA2 | EPAC2 GEF exchange of Rap1B-BODIPY-GDP, fluorescence | Potency, µM (highest dose often 114 µM), without a hit: at the top dose activity, negative = inhibition, usual class: inhibitors | actives 0.18% (n = 360,000) | AID 720708; note: % is set by controls: 0 for no effect and ±100 for the full control effect; nearly all actives have a fitted effect of over 45% in size
# EPAC2 ag = agonists of human EPAC2 (RAPGEF4). Q8WZA2. EPAC2 activation, biochemical qHTS; response scale: 100% = 6.5 mM cAMP response. Potency, µM (highest dose often 154 µM), inactives show top-dose activation, actives largely listed as activators. actives 0.079% (n = 360,000); note: nearly all actives have a fitted effect of over 50% in size
#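 In this primary screen, activation is scored as increased exchange of BODIPY-GDP from Rap1B by 100 nM EPAC2, with 50 uM GDP as competitor. Signal is normalized to the 6.5 mM cAMP agonist control.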
# ERG Ets-DNA blk = inhibitors of human ERG Ets domain-DNA interaction | Potency, µM (top dose mostly 76.9 µM), for inactives: at the top dose FP activity, negative = inhibition, actives largely listed as inhibitors | actives 0.028% (n = 370,000) | P11308 | fluorescence polarization, His-ERG Ets domain / labelled DNA | AID 624246; active = well fitted inhibition curve with a large enough effect in the polarisation, with a control signal flat; inconclusive = small, poorly fitted or top-dose-only effect, or effect the other way, or a change in a side signal; inactive = no such curve, though single readings can be large or run the other way; the % refers to the polarisation;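 note: polarization taken with two DNA probes labelled with fluorescein and Texas red; % of control where 0% means no effect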
#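 His-tagged ERG Ets domain (1 uM in the protein solution; 300mM KCl, 50mM Tris-HCl, 1mM EDTA, 1mM DTT, pH 7.5) received compound, then a probe mix of 5 nM fluorescein-DNA and 100nM Texas-615-DNA. Fluorescence polarization was read for both dyes.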
# EPAC1 antagonist = EPAC1 (human) antagonism | EPAC1 GEF assay, Rap1b-BODIPY-GDP exchange fluorescence | Potency, µM (highest dose often 115 µM), for inactives: top-dose activity change, negative = inhibition, actives largely listed as inhibitors | actives 0.14% (n = 360,000) | AID 720709;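 note: plate controls were vehicle for no effect and positive control for full effect; nearly all actives have a fitted effect of over 50% in size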
# TDP1 block = inhibitors of human tyrosyl-DNA phosphodiesterase TDP1; recombinant TDP1, AlphaScreen DNA substrate cleavage; AID 485290; Potency, µM (top dose mostly 130 µM), without a hit: top-dose activity change, negative = inhibition, usual class: inhibitors; actives 0.28% (n = 350,000); Q9NUW8; note: % is set by controls: 0 for no effect and ±100 for the full control effect; nearly all actives have a fitted effect of over 40% in size
# Target sequence (Q9NUW8 whole entry, looked up): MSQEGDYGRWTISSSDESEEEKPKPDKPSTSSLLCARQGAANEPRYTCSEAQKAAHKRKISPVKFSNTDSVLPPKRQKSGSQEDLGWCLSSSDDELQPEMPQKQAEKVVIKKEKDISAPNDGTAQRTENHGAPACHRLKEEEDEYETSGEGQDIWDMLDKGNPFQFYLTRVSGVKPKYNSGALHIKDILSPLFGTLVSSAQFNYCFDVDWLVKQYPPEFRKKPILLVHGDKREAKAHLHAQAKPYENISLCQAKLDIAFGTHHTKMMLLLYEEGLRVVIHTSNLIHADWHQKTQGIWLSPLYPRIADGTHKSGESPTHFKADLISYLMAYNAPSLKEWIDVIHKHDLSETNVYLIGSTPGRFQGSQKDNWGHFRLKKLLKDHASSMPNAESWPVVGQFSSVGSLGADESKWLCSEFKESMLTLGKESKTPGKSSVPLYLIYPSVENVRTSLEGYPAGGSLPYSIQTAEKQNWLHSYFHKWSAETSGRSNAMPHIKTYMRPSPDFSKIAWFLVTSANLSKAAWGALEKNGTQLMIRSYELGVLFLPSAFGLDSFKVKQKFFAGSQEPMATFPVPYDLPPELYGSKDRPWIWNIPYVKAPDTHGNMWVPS
#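 Compounds were preincubated with Tdp1 (1 nM final) for 15 min at room temperature before substrate (15 nM final) started a 5 min reaction; beads (10 ug/ml final) were then added for 10 min before AlphaScreen detection.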
# * marks the source's active call; other numbers are inactive results; u = inconclusive; x = no result given; [ ] = another dose, or the depositor's remark. Unless noted, calls come from the whole dose curve; as a rule, active = well fitted curve in the direction sought with a large enough effect; inconclusive = small, poorly fitted or top-dose-only effect, or another doubt; inactive = no such curve, though single readings can be large; an effect the other way counts as inactive or inconclusive. Potency is the fitted concentration of half-maximal effect.
SMILES,EPAC1 agonist,EPAC2 antag,EPAC2 ag,ERG Ets-DNA blk,EPAC1 antagonist,TDP1 block
Cc1ccc(NS(=O)(=O)c2ccc3c(c2)C(Cl)(Cl)C(=O)N3)cc1C,x,x,x,x,x,4%
COc1cccc(Cn2ncc3c4sc(S(C)=O)cc4n(C)c3c2=O)c1 (configuration not stated),x,x,x,x,x,2%
Cc1nn(-c2ccc(F)cc2)c(Cl)c1/C=N/NC(=O)c1cccs1,-11%,4%,-6%,-16%,-1%,79µM*
CCOc1cc(C2Nc3ccccc3C(=O)N2Cc2ccco2)ccc1OCc1ccccc1Cl (configuration not stated),x,x,x,x,x,0%
CCCCN1C(=O)c2ccccc2NC1c1ccc(OC)c(COc2ccc(NC(C)=O)cc2)c1 (configuration not stated),x,x,x,x,x,-3%
CCOc1cccc(C(=O)N/N=C/c2ccoc2)c1,4%,-2%,2%,-6%,-12%,-20%
O=C1c2ccccc2C(=O)N1CCCCCCc1ccccc1,-2%,-16%,3%,9%,-22%,35µM*
Cn1cncc1CNc1ncnc2ccc(-c3ccc4c(c3)OCO4)cc12,x,x,x,x,x,5%
Cc1cccc(-n2c(O)c(C=Nc3ccccc3-c3n[nH]c(=S)[nH]c3=O)c3ccccc3c2=O)n1,-12%,12%,1%,-5%,-23%,-3%
COC(=O)c1ccccc1NC(=O)c1noc2c1CCC2,1%,13%,2%,-4%,-5%,11µM*
CCCCCNC(=O)C(c1cc2ccccc2o1)n1c(=O)c(-c2ccco2)nc2ccccc21 (configuration not stated),-27%,u,-18%,x,56µM*,x
O=C(CSc1nnc(SCc2ccccc2Cl)s1)N/N=C/c1c[nH]c2ccccc12,2%,1%,0%,-6%,0%,2%
N#Cc1c(-c2ccccc2)nc(SCc2ccc(Cl)cc2)[nH]c1=O,-15%,u,-2%,-3%,79µM*,x
CCC1CCCCN1CCCNC(=O)c1ccc(CS(=O)(=O)Cc2ccccc2F)o1 (configuration not stated),6%,22µM*,-1%,10%,-5%,0%
Cc1cc(/C=C2\SC(=S)NC2=O)c(C)[nH]1,11%,-21%,9%,23%,-22%,11%
O=C(N/N=C\c1c(O)ccc2ccccc12)c1ccc(S(=O)(=O)N2CCCCC2)cc1,1%,28%,100µM*,11%,-22%,8%
CNc1ccc(/C=C(\CCC(=O)O)c2nc3ccccc3s2)cc1[N+](=O)[O-],u,-7%,5%,2%,45µM*,-8%
COCCN1C(=O)/C(=C/c2ccc(N3CCCC3)cc2)SC1=S,u,2%,20µM*,u,-20%,-3%
CC(=O)N1CCOc2cc(S(=O)(=O)Nc3c(C)cccc3C(C)C)c(Cl)cc21,x,x,x,0%,x,8.9µM*
Cc1ccc(/C=C(\CCC(=O)O)c2nc3ccccc3s2)cc1[N+](=O)[O-],27%,-1%,2%,-2%,79µM*,6%
COCCN=c1scc(-c2cccs2)n1/N=C/c1ccc(O)c(O)c1O,1%,0%,13%,5%,56µM*,3%
CCCCn1c(N)c(N(CC(C)C)C(=O)C2CCN(S(=O)(=O)c3ccc(C)c(C)c3)CC2)c(=O)[nH]c1=O,-11%,29%,-7%,0%,50µM*,-1%[56.1 µM]
O=C(N/N=C/c1ccsc1)c1cc2ccccc2o1,-3%,-1%,-4%,-2%,8%,79µM*
CC[n+]1c(/C=C(\C)OC)sc2ccccc21,2%,-8%,2%,11%,-21%,12%
CC1=Nc2ccccc2/C1=C/c1c(N)n2c(S(=O)(=O)C(C)C)nsc2nc1=O,-3%,-25%,-6%,15%,-27%,6%
O=c1c(O)c(-c2cc(O)c(O)c(O)c2)oc2cc(O)cc(O)c12,-26%,8.9µM*,8%,3%,16µM*,x
